Assay outcomes as filed in PubChem BioAssay.
PD-1 reversal: activators reversing PD-1 mediated T-cell inhibition, primary screen, luminescence, primary human CD4 T cells, PD-L1 beads; CellTiter-Glo 96 h; activation, % (test concentration not listed); 29,000 tested, under 10 active; call rule not given here;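 note: 0% = median vehicle wells and 100% = positive control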
NOMO-1 viab: NOMO-1 AML cell viability reduction, primary screen, STK33 inhibitor project, CellTiter-Glo luminescence. inhibition, % (no concentration beside the values). 37,000 compounds, 7.5% hits. NOMO-1 AML viability, 72 h; in the data active = inhibition above about 80%
MITF inh: inhibitors of MITF, primary screen, MITF inhibitor project, cell-based, luminescence. TRPM1 promoter luciferase, 24 h. inhibition, % (concentration not given with the values). 37,000 compounds, 0.28% hits. AID 2240, 2010; in the data active = inhibition above about 85%;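 note: human melanocyte line stably carrying TRPM1 promoter luciferase reporter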
Shh pathway inh: Hedgehog pathway signaling inhibitors, primary screen, luminescence, Shh-LIGHT2 cells, Gli-luciferase. Shh-LIGHT2 Gli-luciferase reporter, 30 h. inhibition, % (concentration not given with the values). 22,000 compounds, 2.1% hits. AID 2313, 2010;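 active = mean inhibition across valid replicates above about 65%, limit read from the data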;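 note: pathway switched on by Shh-conditioned medium diluted 1 in 25 in low serum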
The depositor's hits bear a star; ? = inconclusive; . = not tested or not shown. Rows were chosen to be rich in hits. Some 7.9% of all compounds tested hit in one or more screens of this group.

SMILES | PD-1 reversal | NOMO-1 viab | MITF inh | Shh pathway inh
CCOC(=O)c1ccc(-n2c(C)cc(C=C3C(=O)NC(=S)NC3=O)c2C)cc1 | -1.6 | 121.0* | 27.5 | 8.9
Nc1c(Cl)cc(NC(=O)CCCC(=O)O)cc1Cl | 2.6 | -8.4 | -17.0 | .
c1cncc(-c2nc3c4c5c(sc4ncn3n2)CCCC5)c1 | 1.1 | 2.1 | 12.2 | 2.9
Cc1ccc2nc(-c3ccc(C)c(NC(=O)COc4ccc([N+](=O)[O-])cc4)c3)oc2c1 | 1.0 | 9.8 | -61.3 | .
C[C@@H]1CN([C@@H](C)CO)C(=O)c2cccc(NC(=O)c3nc4ccccc4s3)c2O[C@H]1CN(C)Cc1ccc(C(F)(F)F)cc1 | -2.0 | ? | 20.1 | 2.8
C[C@@H]1CN([C@H](C)CO)C(=O)c2cccc(NS(=O)(=O)c3ccccc3)c2O[C@@H]1CN(C)Cc1ccc(C(=O)Nc2ccccc2N)cc1 | -1.1 | 128.0* | 17.4 | .
C[C@@H]1CN([C@H](C)CO)C(=O)c2cc(NS(=O)(=O)c3ccc(Cl)cc3)ccc2O[C@@H]1CN(C)Cc1ccc(C(F)(F)F)cc1 | -2.0 | 115.5* | 34.5 | .
CC1OC(OC(=O)C2=CC3CC(C)(C)CC34C(C)OC(=O)CC24)C(O)C(O)C1O (stereo unspecified) | 0.5 | -1.3 | 18.5 | 10.8
CC(C)(C)c1ccccc1OCC(=O)Nc1cccc2ccccc12 | -0.7 | 91.9* | 27.4 | 20.1
O=C(O)CCc1ccc(F)cc1 | 0.6 | -17.4 | 5.9 | -5.0
C[C@@H]1CN([C@@H](C)CO)C(=O)Cc2cc(NS(=O)(=O)c3ccc(Cl)cc3)ccc2O[C@@H]1CN(C)CC1CCCCC1 | -5.9 | 101.6* | -9.4 | -3.3
C=CCN1CCc2c(cc(O)c(O)c2Br)[C@@H](c2ccccc2)C1 | . | 109.4* | 31.0 | 30.7
CN1C(=O)c2ccccc2-n2c(nc3ccccc3c2=O)[C@@]12O[C@H]2c1ccccc1 | -2.6 | 104.2* | -0.3 | 2.9
O=C(CS(=O)c1ccc(C(F)(F)F)cc1[N+](=O)[O-])Oc1ccc(C2CCCCC2)cc1 (stereo unspecified) | -15.9 | 120.7* | -3.8 | .
O=c1c(-c2nn[nH]n2)coc2ccccc12 | 0.5 | 30.9 | -8.3 | -58.5
C[C@@H]1CN([C@@H](C)CO)C(=O)Cc2cc(NC(=O)Nc3ccc(C(F)(F)F)cc3)ccc2O[C@@H]1CN(C)C(=O)NC1CCCCC1 | -2.5 | 112.8* | 19.0 | 24.1
Cc1cccc(OCC(=O)Nc2ccccc2C(=O)NC2CCCCC2)c1 | . | 6.9 | -19.5 | .
NCCCCCCNS(=O)(=O)c1cccc2ccccc12 | 2.0 | 84.1* | -2.1 | 31.2
COc1ccc(CN(C)C[C@@H]2Oc3ccc(NC(=O)CCCCCC(=O)Nc4ccccc4N)cc3CC(=O)N([C@H](C)CO)C[C@@H]2C)cc1 | -1.8 | 124.2* | 10.7 | .
C[C@H]1CN([C@@H](C)CO)C(=O)Cc2cc(NC(=O)Nc3cccc4ccccc34)ccc2O[C@H]1CN(C)Cc1ccc(C(F)(F)F)cc1 | -1.7 | 105.8* | 20.3 | -40.9
Cc1cc(C)c(NC(=O)CSc2nncc3ccccc23)c([N+](=O)[O-])c1 | -3.2 | 5.2 | -4.0 | .
C=CC(C)(C)[C@@]12CC(=O)C(=O)N3/C(=C/c4cnc[nH]4)C(=O)N[C@]31N(OC)c1ccccc12 | 0.2 | 117.9* | 28.9 | -17.4
O=c1c(N2CCOCC2)nnc2sc3ccccc3n12 | -0.1 | 7.5 | -1.2 | -22.8
CCN1C(=O)C=CC1=O | 3.9 | 98.4* | -6.7 | -46.1
C[C@@H]1CN([C@H](C)CO)C(=O)c2cccc(N(C)C)c2O[C@H]1CN(C)Cc1ccc(Cl)c(Cl)c1 | . | 88.0* | 4.8 | -51.8
SMILES | PD-1 reversal | NOMO-1 viab | MITF inh | Shh pathway inh
N#CC1=C(N)Oc2c(sc3ccccc23)C1c1ccccc1OC(=O)c1ccccc1Cl (stereo unspecified) | -1.3 | 114.8* | 33.2 | 43.6
CC1=CC(C)(C)N2C(=O)C(=O)c3cc(OC(=O)CN4C(=O)c5cccc6cccc(c56)C4=O)cc1c32 | -13.2 | 119.0* | -38.9 | .
Cc1onc(-c2c(Cl)cccc2Cl)c1C(=O)ON1C(=O)CCC1=O | -1.1 | 70.5 | -7.8 | 15.8
C[C@H]1CN([C@@H](C)CO)C(=O)Cc2cc(NC(=O)Nc3ccc(C(F)(F)F)cc3)ccc2O[C@H]1CN(C)Cc1ccc(C(=O)Nc2ccccc2N)cc1 | -2.1 | 127.0* | 34.3 | .
O=C1C=C(NC2CCCC2)CC(c2ccccc2)C1 (stereo unspecified) | 0.2 | 110.6* | -5.2 | 7.1
COc1ccc(-c2coc3cc(O[C@@H]4O[C@H](CO)[C@@H](O)[C@H](O)[C@H]4O)cc(O)c3c2=O)cc1 | 0.6 | 11.0 | -2.0 | -16.1
O=C(CCN1CCCCC1)Nc1ccc(Cl)cc1 | -0.2 | -16.3 | 9.0 | -14.6
C[C@@H]1CN([C@H](C)CO)C(=O)Cc2cc(NS(=O)(=O)c3ccccc3)ccc2O[C@@H]1CN(C)Cc1ccc(Cl)c(Cl)c1 | -7.3 | 84.9* | 3.6 | ?
COc1ccc(-c2nc3cc(C(C)C)ccc3o2)cc1NC(=O)COc1ccccc1C | 0.0 | 106.2* | -20.5 | .
Cn1c(CSCc2ccccc2)c(C#N)c2ccccc21 | 0.1 | 16.5 | -23.4 | .
C[C@@H]1CN([C@H](C)CO)C(=O)c2cccc(NS(=O)(=O)c3ccc(F)cc3)c2O[C@@H]1CN(C)Cc1ccc(C(=O)Nc2ccccc2N)cc1 | -2.3 | 127.3* | 6.1 | .
COc1ccc(CN(C)C[C@H]2Oc3ccc(NC(=O)CCCCCC(=O)Nc4ccccc4N)cc3CC(=O)N([C@@H](C)CO)C[C@H]2C)cc1 | 1.5 | 74.7 | 7.4 | .
C[C@H]1CN([C@@H](C)CO)C(=O)Cc2cc(NS(=O)(=O)c3ccc(Cl)cc3)ccc2O[C@@H]1CN(C)Cc1ccc2c(c1)OCO2 | . | 48.1 | 13.0 | ?
Cc1noc(C)c1S(=O)(=O)Nc1ccc2c(c1)CC(=O)N([C@@H](C)CO)C[C@H](C)[C@@H](CN(C)Cc1ccc(C(F)(F)F)cc1)O2 | . | 65.2 | 2.2 | 24.3
C=CC(C)(O)C(O)CC1C(=C)CCC2C(C)(C(=O)O)CCCC12C (stereo unspecified) | 2.2 | -1.2 | 15.8 | -7.1
O=C(CSc1ncccc1C(=O)O)c1cccc([N+](=O)[O-])c1 | . | -21.7 | 2.8 | .
CC(C)/C(N)=N/C(=S)Nc1ccccc1 | 2.0 | 22.8 | -27.5 | .
COc1cc([C@@H]2c3cc4c(cc3[C@@H](OC3OC5COC(C)OC5C(O)C3O)[C@H]3COC(=O)[C@H]23)OCO4)cc(OC)c1O (stereo partly specified) | -9.0 | 140.8* | 39.8 | -12.6
C[C@@H]1CN([C@H](C)CO)C(=O)Cc2cc(NC(=O)Nc3ccc(C(F)(F)F)cc3)ccc2O[C@H]1CN(C)CC1CCCCC1 | -9.2 | 116.4* | 26.8 | 20.8
COc1ccc(S(=O)(=O)Nc2ccc3c(c2)CC(=O)N([C@H](C)CO)C[C@H](C)[C@H](CN(C)Cc2ccc(C(=O)Nc4ccccc4N)cc2)O3)cc1 | 0.8 | 139.7* | -0.3 | .
COc1ccc(NC(=O)Nc2cccc3c2O[C@H](CN(C)C(=O)Nc2ccc(C(F)(F)F)cc2)[C@H](C)CN([C@H](C)CO)C3=O)cc1 | -1.2 | 7.2 | 0.3 | -7.9
Cc1noc(C)c1NC(=O)Nc1ccc2c(c1)CC(=O)N([C@H](C)CO)C[C@H](C)[C@H](CN(C)Cc1ccc(C(=O)Nc3ccccc3N)cc1)O2 | 0.6 | 136.7* | 9.7 | .
